Rows were chosen to be rich in hits. Some 2.8% of all compounds tested hit in one or more screens of this group.
SNCA expr inhib – inhibitors of alpha-synuclein (SNCA) gene expression. 0.17% of 140,000 active. AID 1671194. HEK-293 SNCA-luciferase knock-in, luminescence, 24 h. Potency, µM (series often up to 57.2 µM), for the others: at the highest dose activity change, negative = inhibition, actives largely listed as inhibitors;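 note: potency is the fitted concentration of half-maximal effect; plate controls were DMSO cells for no effect and cell-free wells for full effect; nearly all actives have a fitted effect of over 45% in size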
KDM5B inh – KDM5B demethylase inhibition; AID 1347165; 2.6% of 220,000 active; Potency, µM (titrated, usually from 57.7 µM), actives largely listed as inhibitors; KDM5B demethylase, FDH-coupled NADH fluorescence (FDH is formaldehyde dehydrogenase); Q9UGL1; note: potency is the fitted concentration of half-maximal effect; 0% is about no effect; nearly all actives have a fitted effect of over 70% in size
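Measured: NADH fluorescence change, 30 min, RT. System: KDM5BΔAP 200 nM final, H3K4me3 peptide, α-KG, Fe(II), ascorbate, NAD⁺ plus FDH, pH 7.5 HEPES. Compounds: titrated, 10 min pre-incubation with enzyme.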
SNCA viab count – cell viability loss counter-screen; HEK-293-SNCA-luc viability, GF-AFC fluorescence, 24 h; Potency, µM (top dose mostly 57.1 µM), inactives show at the highest dose activity change, negative = cytotoxicity, most hits filed as cytotoxic; 0.12% of 150,000 active;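 note: potency is the fitted concentration of half-maximal effect; 0% = DMSO-treated cells and -100% = medium-only wells without cells; nearly all actives have a fitted effect of over 30% in size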
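HEK-293-SNCA-luc cells (1500/well) plated 24 h, then exposed 24 h to a dilution series; GF-AFC added 30 min at 37C, fluorescence 405/540 nm; normalised to medium-only and DMSO wells, Hill fit.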
IP6K1 inh – IP6K1 kinase inhibition; IP6K1 kinase, ADP-Glo luminescence, 2 h; active compounds read low; AID 1645851; 0.81% of 140,000 active; activity change, % (series mostly up to about 58 µM); in the data active = activity change below about -25%; note: % is set by controls: 0 for no effect and ±100 for the full control effect
Target sequence (Q92551 whole entry, looked up): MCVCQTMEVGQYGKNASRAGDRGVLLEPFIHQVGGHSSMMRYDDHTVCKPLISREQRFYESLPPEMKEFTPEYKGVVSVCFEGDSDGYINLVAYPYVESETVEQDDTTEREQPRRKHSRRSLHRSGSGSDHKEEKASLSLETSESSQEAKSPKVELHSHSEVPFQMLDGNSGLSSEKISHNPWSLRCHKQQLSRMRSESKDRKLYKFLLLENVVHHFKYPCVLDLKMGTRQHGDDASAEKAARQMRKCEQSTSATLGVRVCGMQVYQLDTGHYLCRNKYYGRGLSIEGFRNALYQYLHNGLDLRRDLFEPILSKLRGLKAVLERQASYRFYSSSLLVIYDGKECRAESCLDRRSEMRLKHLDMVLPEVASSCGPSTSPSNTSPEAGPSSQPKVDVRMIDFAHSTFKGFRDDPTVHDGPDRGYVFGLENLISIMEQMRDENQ
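ADP-Glo luminescence measures ADP made by human IP6K1 during a 2 h RT reaction with ATP/IP6 (mix at 1.3 mM/130 uM); top library doses 57.5 and 19.1 uM final.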
* marks the source's active call; other numbers are inactive results; i = inactive; ? = inconclusive; · = not tested or not shown; [ ] = dose if it differs, or a comment. Unless noted, calls come from the whole dose curve; as a rule, active = well fitted curve in the direction sought with a large enough effect; inconclusive = small, poorly fitted or top-dose-only effect, or another doubt; inactive = no such curve, though single readings can be large; an effect the other way counts as inactive or inconclusive.

SMILES	SNCA expr inhib	KDM5B inh	SNCA viab count	IP6K1 inh
COc1ccccc1-c1cnc(Nc2ccc(CN3CCN(C)CC3)cc2)c2c1CCO2	11%[87.6 µM]	35µM*	-18%[87.6 µM]	-2
COCCNC(=O)c1ccc2nccn2c1	22%[87.6 µM]	35µM*	2%[87.6 µM]	-2
Cc1noc(-c2ccn3c(CNC(=O)c4ccncc4)nnc3c2)n1	13%	i	6%	11
Cc1noc2c(Nc3ccc(C(N)=O)cc3)cc(-c3ccc(F)cc3)nc12	-25%[87.6 µM]	16µM*	-17%[87.6 µM]	7
COc1ccc(CN2CCNc3cnc(Nc4ccccc4)cc3C2)cn1	-5%[87.6 µM]	35µM*	-9%[87.6 µM]	-18
CC1(CNCc2ccccc2)COc2ccc(C(=O)NCc3cccs3)cc2N1 (configuration not stated)	0%[87.6 µM]	32µM*	-29%[87.6 µM]	4
CCS(=O)(=O)c1ncc(Cl)c(C(=O)N(Cc2ccccc2)Cc2ccco2)n1	?	?	8.9µM*	-5
CCOc1nccnc1NC1CCN(C(=O)c2cccn2C)CC1	13%	28µM*	7%	0
O=C(NCC1COCCO1)c1ccc(CN2CCC(N3CCCC3)CC2)[nH]c1=O (configuration not stated)	13%	28µM*	-1%	-9
CN(C)C(=O)c1ccc2ccnn2c1	2%[87.6 µM]	32µM*	7%[87.6 µM]	6
O=C(N[C@H]1C[C@H]2C(=O)NC[C@@H](CCC(=O)N3CCN(c4ccccn4)CC3)N2C1)C1CC1	-5%	32µM*	5%	1
CCCN(CC(=O)Nc1ccccc1OC)C(=O)c1cc(=O)c2ccccc2o1	·	i	·	·
COc1cncc(Nc2ncc(-c3cccc(N(C)C)c3)c3c2OCC3)c1	?	32µM*	-13%[87.6 µM]	20
O=C(NCCCn1cccn1)c1ccccc1OC1CCN(Cc2ccccn2)CC1	31%	i	-1%	6
Cc1ccc(C#N)c(N2CCC3(CC2)CC(c2ccccc2)C(=O)N3C)n1 (configuration not stated)	0%	28µM*	-16%	2
COCc1ccc2c(c1)c(OC(C)(C)C(=O)NC1CCC(O)CC1)nn2Cc1ccccc1 (configuration not stated)	-2%	25µM*	3%	9
CN(C)C(=O)c1cc(-c2ccc(S(C)(=O)=O)cc2)c2cnn(C)c2n1	-1%	79µM*	3%	-2
O=C(NC1CCN(c2nc3ncccc3o2)CC1)c1ccccc1F	5%	?	-22%	-20
O=C1CN(C(=O)c2csc3nc(-c4ccc(C(F)(F)F)cc4)cn23)CCCN1	8%	i	-6%	-6
COc1ccc(-c2c(C)oc3cc(OC(C)=O)ccc3c2=O)cc1	·	i	·	·
O=C(Cc1ccc(Br)cc1)NC1CCC(c2ccccc2)CC1 (configuration not stated)	·	i	·	·
CCCn1cc(-c2ccnc(NCc3c(F)ccc(C)c3F)n2)c(C)n1	-18%	?	-19%	0
CCSc1oc(-c2ccc(F)cc2)nc1S(=O)(=O)c1ccc(F)cc1	·	i	·	·
CCCN(CC1CCOC1)C(=O)Nc1ccc(CC)cc1 (configuration not stated)	-23%	i	1%	9
COc1ccc(-c2cnc(Nc3ccc(CN4CCN(C)CC4)cc3)c3c2CCO3)cn1	87%[87.6 µM]	?	?	-23
SMILES	SNCA expr inhib	KDM5B inh	SNCA viab count	IP6K1 inh
O=C(NCCCN1CCOCC1)c1cccnc1N1CC2CC(C1)[C@H]1CCCC(=O)N1C2 (some centres not stated)	10%	28µM*	2%	4
Cc1ccc(NCc2cccn2-c2nnc(N3CCC(C(=O)NCc4ccc(OC(C)C)cc4)CC3)s2)cc1	?	?	-8%	-10
Cc1noc(-c2ccc3c(c2)OCO3)c1C(=O)NCCSCc1ccco1	-4%	?	12%	-11
COc1ccc2c(c1)CCCN2C1CNC1	-16%[87.6 µM]	126µM*	-3%[87.6 µM]	-12
Cc1noc(C)c1-c1cc2cc(CO)oc2c(-c2ccccc2)n1	35%[87.6 µM]	?	12%[87.6 µM]	-22
CCNc1ncnc2sc3c(c12)CCN(C(=O)NCCOC)C3	?	28µM*	-3%	12
O=C(O)C[C@@H]1CCN(C(=O)C2CCCC2)C[C@@H]1CC1=NCCc2cc(F)ccc21	-21%[87.6 µM]	?	-3%[87.6 µM]	-5
COc1ccc(-c2onc(C)c2C(=O)NCc2ccccc2C)cc1	-13%	?	9%	21
O=C(Cc1c[nH]c2ncc(-c3cccc(F)c3)cc12)NCc1cccnc1	-27%[87.6 µM]	?	-14%[87.6 µM]	-3
O=C(O)CCN1CCN(CCC(=O)O)CC1	·	i	·	·
O=C(Cc1cccs1)N1CCCn2cc(-c3ccccc3F)nc21	-16%	?	-3%	3
C[S+](=O)([O-])NCc1nnc2n1C(C(=O)NCc1ccccc1)CC2 (configuration not stated)	-3%[87.6 µM]	·	0%[12.5 µM]	11
COc1ccc(C(=O)NC(C)C(=O)N2CCN(c3ccccn3)CC2)cc1F (configuration not stated)	-24%	?	-8%	4
COc1ccc(Cl)cc1-c1ccc2c(c1)C(=O)N1CC[C@H](N)[C@H]1C(=O)N2	9%[87.6 µM]	?	-2%[87.6 µM]	1
Cc1cn2nc(C(=O)N3CCN(C4CCCCC4)CC3)cc2c(N(C)Cc2ccccc2)n1	0%	?	5%	4
Cc1coc2c1c(C)cc1oc(=O)c(CC(=O)NCCc3ccc(Cl)cc3)c(C)c12	-5%	i	1%	-7
CN1Cc2ccc(NCc3ccccc3)nc2C(C)(C(=O)Nc2ccccc2)C1 (configuration not stated)	?	28µM*	?	20
Cc1ccc2nc(C3CCCN(Cc4cccc(-c5cccs5)c4)C3)[nH]c(=O)c2c1 (configuration not stated)	?	?	3%	21
Cc1ccc(C(=O)N2CCC(Oc3ncccc3C(=O)N3CCCCC3)C2)cc1C (configuration not stated)	12%	28µM*	-13%	1
CN(C)c1cccc(C(=O)NCCC2CCN(C(=O)Nc3cc(F)cc(F)c3)CC2)c1	120%	32µM*	-1%	-4
COCCN1Cc2ccc(Nc3cccnc3)nc2C(C)(C(=O)Nc2ccccc2C)C1 (configuration not stated)	-24%[87.6 µM]	?	-13%[87.6 µM]	11
CN1C(=O)C(c2ccccc2)CC12CCN(C(=O)CN1CCCC1)CC2 (configuration not stated)	-25%	25µM*	15%	2
O=C(NCc1ccccn1)C1CCCN(c2nc3ncccc3o2)C1 (configuration not stated)	-4%[87.6 µM]	35µM*	-6%[87.6 µM]	-7
CCOc1ccc(NC(=O)CSc2nc(-c3ccc(OC)cc3)nc3c2Cc2c(CO)cnc(C)c2O3)cc1	11%	i	14%	14
COCCCNc1ncnc2sc3c(c12)CCNC3	?	25µM*	1%	2
O=C(NC1CC1)c1ccc2nnc(-c3ccc(Cl)cc3)n2c1	1%	50µM*	-1%	-3
Cc1ccccc1CN1CCc2nc(C(=O)NCCOc3ccccc3)oc2CC1	-17%[87.6 µM]	32µM*	2%[87.6 µM]	1
O=C(CC1CC1)N1CCC(Oc2cnc3c(ccn3-c3cncnc3)c2)CC1	-11%[87.6 µM]	i	4%[87.6 µM]	6

Bioassay records (PubChem BioAssay)
